Source: PubChem BioAssay AID1578 (Sanford-Burnham Center for Chemical Genomics, 2009)
Screen size: about 290,000 compounds; about 3,000 (1%) were called active. The full list was thinned out, with actives kept by preference. Unmarked numbers belong to inactive results. No stated cut-off is given here; in the data, active means inhibition mostly above about 36% (no sharp cut-off); inactive means mostly below about 34%.

Assay: inhibition of NOD1-driven NF-kB reporter – cell-based, luminescence, uHTS, primary screen (AID 1578);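 further: HEK-293T reporter cells stimulated with the NOD1 agonist gamma-tri-DAP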
Conditions: NOD1-driven NF-kB luciferase reporter cells, at 4 µM, hits give high values

SMILES	inhibition
Cc1cccc(NCc2ccc(O)c3ncccc23)c1	-29%
COc1ccc(Cn2c(C)c(C)c(C#N)c2NC(=O)Nc2ccc(F)cc2)cc1	-50%
CCc1cc2c3c(c1)C1(C(=O)N3C(C)(C)C=C2C)C(C#N)=C(N)Oc2[nH]c(=O)[nH]c(=O)c21 (stereo unspecified)	54.6% (active)
Cc1ccc(Nc2c(-c3ccc(C)o3)nc3cnccn23)cc1	-9.7%
COc1cccc(C(=O)NC2CCN(CC(=O)Nc3nccs3)CC2)c1	7.4%
N#Cc1ccc(N2CCCC2C(=O)O)c([N+](=O)[O-])c1 (stereo unspecified)	6.2%
CC1CCN(CC(=O)n2c3c(c4ccccc42)CCCC3)CC1	7.8%
CCCNC(=O)c1ccc(N2CCC3(CC2)CC(c2ccccc2)=NO3)c(NC(=O)c2cccc(C)c2)c1	43.2%
Cc1ccc(C2=NN(C3=NN=C(N)Cc4ncnn43)C(O)(C(F)(F)F)C2)cc1 (stereo unspecified)	-15.4%
COc1c(OC)c(O)c2c(=O)cc(-c3c(O)cccc3O)oc2c1OC	2.2%
CC(C)CCOc1ccc(Cl)cc1CN1CCOCC1	-26.5%
CC(C)(C)c1ccc(NC(=O)N2CCCN(c3ccc([N+](=O)[O-])cn3)CC2)cc1	0.9%
O=C(c1ccc2nc(-c3ccco3)c(-c3ccco3)nc2c1)N1CCN(c2ccccc2)CC1	3.4%
CCC(=O)Nc1cccc2c1C(=O)N(C)C2=O	83.2% (active)
Cn1c2ccccc2c(=O)c2ccc(C#CC3(O)CCCCC3)cc21	82% (active)
CC(C)Oc1cccc(C(=O)C2CCCN(Cc3ccc4nonc4c3)C2)c1 (stereo unspecified)	55.2% (active)
Cc1cccc(N=C2NN=C(c3ccc4c(c3)OCCO4)CS2)c1	-35.2%
CC(=O)Oc1ccc2nc(/C=C/c3ccccc3)oc(=O)c2c1	-9.3%
CC(=O)N1N=C(c2ccco2)CC1c1cccs1 (stereo unspecified)	-6.4%
O=C(CCC(=O)OCC(=O)c1ccc(Br)cc1)NC1CCCCC1	-4.2%
CCN(CC)S(=O)(=O)c1cc(C(=O)OCC(=O)c2ccc3c(c2)NC(=O)CO3)ccc1F	-21.3%
O=C(CN1CCN(C(=O)C2CCCO2)CC1)Nc1ccc(F)cc1 (stereo unspecified)	-12%
CCCCNCc1cc(Cl)c(OCCC)c(OCC)c1	-20.5%
O=C(CSc1nc(-c2ccccc2)c(-c2ccccc2)[nH]1)Nc1ccc2c(c1)OCO2	-5.7%

SMILES	inhibition
Cn1nccc1C(=O)NC1CCCc2c1cnn2-c1cc(F)cc(F)c1 (stereo unspecified)	35.1%
CC1(C)OC(=O)CC1C(=O)NCc1ccccc1 (stereo unspecified)	-18.4%
CCN(CC)C(=S)SCC(=O)c1ccccc1	-25.7%
Cc1cc(=O)oc2c(C)c(OCC(=O)NCCCn3ccnc3)ccc12	1.8%
CCC(=O)Nc1nc2ccc3sc(C)nc3c2s1	17.2%
Cc1c(C(=O)N2CCN(c3ccccc3)CC2)sc2nc3n(c(=O)c12)CCC3	0.9%
CCN(CC)C(=O)C[n+]1cccc(/C=N/O)c1	-12.8%
N#CCSc1n[nH]c2nc3c(c(=O)n12)C1(CCCC1)Cc1ccccc1-3	16.8%
Cc1ccccc1-c1nc(CS(=O)CC(=O)NC(C)CCc2ccccc2)c(C)o1 (stereo unspecified)	19.2%
CCOc1ccc(/C(O)=C2/C(=O)C(=O)N(c3ncccn3)C2c2ccccc2)cc1 (stereo unspecified)	91.5% (active)
O=C(O)c1cccnc1SCC(=O)C12CC3CC(CC(C3)C1)C2	-9.5%
COc1cccc(CN2CCN(C3CCOCC3)CC2CCO)c1 (stereo unspecified)	2.6%
COc1cccc(CNC(=O)C(C)n2nc(C)n3c(cc4occc43)c2=O)c1 (stereo unspecified)	-11.7%
Cc1ccc(N=Cc2nc(-c3ccc(C)cc3)oc2O)cc1	21.9%
C=C(C)CNC(=O)c1ccc(OC2CCN(S(=O)(=O)N(C)C)CC2)cc1	-27.4%
Fc1ccc(Nc2nnc(C(F)(F)F)s2)cc1	3.4%
O=C(O)COc1ccccc1/C=N/NC(=O)c1cc(-c2ccccc2)nc2ccccc12	-11.3%
O=C(NCCc1ccc(Cl)cc1)c1ccc2nccnc2c1	-33.2%
Cc1nn(CC(=O)N2CCC(C(N)=O)CC2)c(=O)c2nn(-c3ccccc3)c(C)c12	-5.3%
CNC(=O)C1CCN(S(=O)(=O)c2c(C)noc2/C=C/N(C)C)CC1	-22.5%
COc1ccc(/C=C/c2c([N+](=O)[O-])c(=O)n(C)c(=O)n2C)cc1	-2.9%
COc1ccc(C(=O)NCCNc2ccccc2[N+](=O)[O-])cc1	-34%
Fc1ccccc1NC(=S)NNc1ncc(C(F)(F)F)cc1Cl	12.4%
O=C(O)c1ccc(Nc2nc3c(s2)CCCC3)cc1	69.2% (active)

SMILES	inhibition
COc1ccc(-n2c(Cc3cccn3C)nnc2SCC(=O)Nc2ccccc2C)cc1	57% (active)
Cc1cc(-c2ccc(/C=N/n3cnnc3)o2)ccc1Cl	67.4% (active)
COc1ccc(/C=N/NC(=O)c2cc(C3CC3)[nH]n2)cc1OC	-1.2%
Cc1ccc(NC(=O)c2ccccc2N(C)S(=O)(=O)c2ccccc2)c(C)c1	-8.8%
CCOc1ccc(NC(=O)CCSc2nnc(C)s2)cc1	7.9%
CCc1ccc(OCC(=O)NNC(=O)c2nn(CC)c(=O)c3ccccc23)cc1	-23.6%
CC(C)Oc1cccc(NC(=O)c2cnccc2C(F)(F)F)c1	-4.2%
Cc1cc(C(=O)N2CCN(Cc3ccccc3)CC2)ccc1[N+](=O)[O-]	0.5%
O=C(NN/C(=N/S(=O)(=O)c1ccc(Cl)cc1)c1ccccc1)c1ccc(O)cc1	-79.7%
CC(=O)C(=Cc1ccc(C(=O)O)cc1)C(C)=O	-17.7%
COc1ccc(CC(=O)N2CCN(c3cccc(C)c3C)CC2)cc1	-24.5%
COc1ccc(/C=C(/NC(=O)c2ccco2)C(=O)N2CCCC2=O)cc1	-22.3%
CCNC(=O)Cc1c(OC)ccc2cc(Br)ccc12	-58.1%
O=C(COC(=O)c1ccc(Br)cc1)NCc1ccc(F)cc1	-22.6%
C#CCNC(=O)C1=C[C@H](c2cn(C(C)=O)c3ccccc23)C[C@H](OCc2ccc(CO)cc2)O1	46.1% (active)
CC(C)OC(=O)c1ccc(COC(=O)c2cccc(-c3nnc(-c4ccccc4)o3)c2)cc1	-13%
Cc1ccc2c3c(cccc13)-c1ccccc1C2=O	-32.2%
CC(C)(C)OC(=O)N1CCC(CC2CC(c3cccc(Br)c3)=NO2)(C(=O)NCC2CCCCC2)CC1 (stereo unspecified)	-0.4%
CCN1C(=O)C(CC(=O)Nc2ccc(OC)cc2)N(CCCN2CCN(c3ccc(F)cc3)CC2)C1=S (stereo unspecified)	-47.7%
O=C(c1ccc(S(=O)(=O)Cc2ccccc2F)c([N+](=O)[O-])c1)N1CCCCCC1	1%
Oc1c(Br)cc(/C=N/n2c(-c3ccccc3)n[nH]c2=S)c(O)c1Br	28.5%
NC1=NC(=O)/C(=C/c2cn(CCC(=O)O)nc2-c2ccc(Cl)cc2)S1	-34.5%
CCOC(=O)c1nn(-c2ccc3c(c2)CCN3C(C)=O)cc1O	-27.8%
Cc1cccc2nc(-c3ccccc3)nc(N3CCC(O)(c4ccc(Cl)cc4)CC3)c12	-4.5%

SMILES	inhibition
COc1cccc(-n2c(SCC#N)nnc2-c2cnccn2)c1	5.2%
O=C(CSc1nc2ccccc2c(=O)n1-c1ccccc1)N1CCCc2ccccc21	-19.1%
O=C1OCCN1c1c(-c2ccccc2)c(-c2cccs2)nc2c(-c3ccccc3)cccc12	66% (active)
Cc1nc(-c2ccccc2)sc1C1(C)CC(c2c(Cl)cccc2Cl)=NO1 (stereo unspecified)	10.1%
CCOc1ccc(C(C)NC(=S)NCc2ccc(F)cc2)cc1 (stereo unspecified)	8.6%
COc1ccc(C(C(=O)NC2CCCCC2)N(C(=O)c2ccco2)c2ccccc2C(C)=O)cc1OC (stereo unspecified)	-17.6%
Cn1c(=O)n(/N=C/c2ccccc2)c2ccccc21	-23.6%
N/C(=N\OC(=O)c1cc(Br)ccc1Cl)c1ccccn1	-19.5%
O=S(=O)(c1cccc(-n2cnnn2)c1)N1CCOCC1	-8.4%
O=C(C#Cc1ccccc1)c1ccco1	72.9% (active)
Cc1cc2c3c(c1)C1(C(=O)N3C(C)(C)CC2C)C(C#N)=C(N)OC2=C1C(=O)CC(C)(C)C2 (stereo unspecified)	-22.2%
CN(C(=O)c1cnc(N2CCN(c3ncccn3)CC2)c2ccccc12)c1ccc(Cl)cc1	14.2%
Oc1csc(Cc2nc(-c3ccc4ccccc4c3)cs2)n1	4.6%
O=C(c1ccc(Oc2ccccc2)cc1)C1CCCN(C(=O)c2cnccn2)C1 (stereo unspecified)	-4.3%
O=C(CSc1nnc(CNC(=O)c2ccccc2)o1)NCCc1ccccc1	72% (active)
COc1ccccc1NC(=S)NC(=O)C1CC1	-18.7%
Cc1ccc(S(=O)(=O)N2CCOC23CCN(C(=O)c2ccc(Cl)cc2Cl)CC3)cc1	-26.1%
Cc1cccc(C)c1NC(=O)CCCN1C(=O)C(c2ccccc2)Oc2cccnc21 (stereo unspecified)	-12.2%
CC(C)(Cc1ccc(O)cc1)NC(=O)SCc1ccccc1	72.6% (active)
O=C1N=C2N(CCN3CCCCC3)c3ccccc3N2/C1=C\c1ccc([N+](=O)[O-])o1	84.9% (active)
Cc1ccc(S(=O)(=O)/N=C(\CCl)N2CCOCC2)cc1	72.3% (active)
O=C(C1=NNCC1c1ccc(Cl)cc1)C1CO1 (stereo unspecified)	88.4% (active)
COCCn1c(SCC(=O)NCc2ccccc2)nc2ccccc21	6.7%
O=C(COc1ccc(Cl)cc1Cl)NNC(=S)NC(=O)c1ccco1	-10.8%
